# Assay results reported in PubChem BioAssay (EPA / NIEHS).
# Where “and” joins values, the source holds several entries; their conditions need not be identical. Equal values may be shown once. Inconclusive results are not listed. More than one record can exist for a structure, and the calls need not agree. Calls of active or inactive are those of the source. How the source made its calls: active means hit-call score of the fitted dose curve at least 0.9, where 1 is the maximum; inconclusive means response in the unintended direction; inactive means score below 0.9.
# Tests used:
# [1] = target: human Adrenergic, Alpha 2A Receptor (Adra2A), ADRA2A (gene 150) (UniProt P08913); assay: NVS_GPCR_hAdra2A: NovaScreen (NVS) G Protein-Coupled Receptor Assay for human Adrenergic, Alpha 2A Receptor (Adra2A) (AID 2283257)
# human Adrenergic, Alpha 2A Receptor (Adra2A), ADRA2A (gene 150), sequence (P08913 whole entry, looked up): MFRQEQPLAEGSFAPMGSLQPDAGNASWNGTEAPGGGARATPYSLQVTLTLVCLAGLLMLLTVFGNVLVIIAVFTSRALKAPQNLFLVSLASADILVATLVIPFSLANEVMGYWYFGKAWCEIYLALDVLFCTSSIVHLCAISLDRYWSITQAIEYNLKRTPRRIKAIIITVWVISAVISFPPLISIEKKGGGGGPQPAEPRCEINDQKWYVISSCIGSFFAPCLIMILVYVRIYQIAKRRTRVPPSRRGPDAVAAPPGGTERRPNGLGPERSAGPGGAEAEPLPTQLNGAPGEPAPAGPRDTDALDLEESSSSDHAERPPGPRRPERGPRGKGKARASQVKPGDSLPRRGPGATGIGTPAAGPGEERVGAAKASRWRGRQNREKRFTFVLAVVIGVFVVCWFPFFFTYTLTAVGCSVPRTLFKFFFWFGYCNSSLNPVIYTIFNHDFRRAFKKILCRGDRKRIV
# Method in brief: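 Displacement of a specific radioligand from HT29 membrane protein was counted by filter scintillation after 1 h. Compounds were screened in duplicate at 25 uM, and actives were retested in concentration series. Fitting was positive-direction against DMSO.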
# [2] = target: human Serotonin, 5-Hydroxytryptamine Receptor 7 (5HT7), HTR7 (gene 3363) (UniProt P34969); assay: NVS_GPCR_h5HT7: NovaScreen (NVS) G Protein-Coupled Receptor Assay for human Serotonin, 5-Hydroxytryptamine Receptor 7 (5HT7) (AID 2283255);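 further: hits reduce specific radioligand binding relative to DMSO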
# human Serotonin, 5-Hydroxytryptamine Receptor 7 (5HT7), HTR7 (gene 3363), sequence (P34969 whole entry, looked up): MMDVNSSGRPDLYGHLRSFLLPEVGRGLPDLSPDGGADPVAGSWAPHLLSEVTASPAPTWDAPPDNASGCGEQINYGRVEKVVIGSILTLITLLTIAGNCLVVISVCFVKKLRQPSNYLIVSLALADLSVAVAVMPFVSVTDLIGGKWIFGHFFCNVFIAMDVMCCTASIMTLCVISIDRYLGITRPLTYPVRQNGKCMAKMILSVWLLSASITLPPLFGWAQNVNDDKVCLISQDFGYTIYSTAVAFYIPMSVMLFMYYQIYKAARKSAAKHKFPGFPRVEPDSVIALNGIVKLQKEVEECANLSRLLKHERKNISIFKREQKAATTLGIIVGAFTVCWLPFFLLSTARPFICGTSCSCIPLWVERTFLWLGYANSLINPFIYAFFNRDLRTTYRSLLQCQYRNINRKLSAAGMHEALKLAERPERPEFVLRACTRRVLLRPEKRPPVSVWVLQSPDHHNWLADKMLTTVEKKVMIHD
# Method in brief: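 Filter-bound radioactivity counted after 1 h, with loss of specific radioligand binding fitted against DMSO. Membrane protein came from CHO cells expressing human 5HT7. Chemicals were tested first at 25 uM in duplicate, then in concentration series if active.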
# [3] = target: human Adenosine A2a Receptor (AdoRA2a), ADORA2A (gene 135) (UniProt P29274); assay: NVS_GPCR_hAdoRA2a: NovaScreen (NVS) G Protein-Coupled Receptor Assay for human Adenosine A2a Receptor (AdoRA2a) (AID 2283256)
# human Adenosine A2a Receptor (AdoRA2a), ADORA2A (gene 135), sequence (P29274 whole entry, looked up): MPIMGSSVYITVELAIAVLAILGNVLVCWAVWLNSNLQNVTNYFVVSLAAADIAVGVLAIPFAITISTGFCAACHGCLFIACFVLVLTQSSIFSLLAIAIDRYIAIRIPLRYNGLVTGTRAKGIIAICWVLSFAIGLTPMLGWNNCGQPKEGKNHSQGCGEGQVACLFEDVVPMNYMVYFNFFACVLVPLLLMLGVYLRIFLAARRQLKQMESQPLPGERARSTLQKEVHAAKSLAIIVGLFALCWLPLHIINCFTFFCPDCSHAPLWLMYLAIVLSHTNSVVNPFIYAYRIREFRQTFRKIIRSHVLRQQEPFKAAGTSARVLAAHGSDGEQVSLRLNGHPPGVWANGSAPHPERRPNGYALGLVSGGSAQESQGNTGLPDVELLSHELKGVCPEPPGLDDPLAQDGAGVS
# Method in brief: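 HEK293-derived receptor preparation, radioligand displacement, 1.5 h, filtration + scintillation read. Loss of bound signal scored vs DMSO. Single-point 25 uM in duplicate first, then concentration-response for actives.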
# [4] = target: human Adrenergic, Beta 1 Receptor (Adrb1), ADRB1 (gene 153) (UniProt P08588); assay: NVS_GPCR_hAdrb1: NovaScreen (NVS) G Protein-Coupled Receptor Assay for human Adrenergic, Beta 1 Receptor (Adrb1) (AID 2283258)
# human Adrenergic, Beta 1 Receptor (Adrb1), ADRB1 (gene 153), sequence (P08588 whole entry, looked up): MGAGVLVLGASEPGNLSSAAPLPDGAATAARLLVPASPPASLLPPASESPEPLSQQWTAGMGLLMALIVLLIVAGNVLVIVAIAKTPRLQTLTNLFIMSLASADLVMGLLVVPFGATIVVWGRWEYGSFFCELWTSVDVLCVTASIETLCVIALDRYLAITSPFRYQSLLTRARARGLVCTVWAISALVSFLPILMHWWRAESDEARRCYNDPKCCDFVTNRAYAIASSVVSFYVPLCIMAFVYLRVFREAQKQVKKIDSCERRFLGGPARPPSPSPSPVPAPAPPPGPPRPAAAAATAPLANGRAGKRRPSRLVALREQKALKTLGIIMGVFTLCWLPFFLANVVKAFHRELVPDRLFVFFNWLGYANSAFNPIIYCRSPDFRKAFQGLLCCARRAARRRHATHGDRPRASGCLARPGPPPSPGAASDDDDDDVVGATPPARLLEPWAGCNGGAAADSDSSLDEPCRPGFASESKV
# Method in brief: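 Membranes/protein extracted from human neuroepithelioma cells, radioligand competition binding read by filtration and scintillation 2 h post-dose. Single 25 uM duplicate screen, then concentration-response follow-up; DMSO as negative control.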
# [5] = target: Type-1 angiotensin II receptor (Homo sapiens) (UniProt P30556); assay: NVS_GPCR_hAT1: NovaScreen (NVS) G Protein-Coupled Receptor Assay for human Angiotensin II receptor type 1 (AT1) (AID 2283263)
# Type-1 angiotensin II receptor (Homo sapiens), sequence (P30556 whole entry, looked up): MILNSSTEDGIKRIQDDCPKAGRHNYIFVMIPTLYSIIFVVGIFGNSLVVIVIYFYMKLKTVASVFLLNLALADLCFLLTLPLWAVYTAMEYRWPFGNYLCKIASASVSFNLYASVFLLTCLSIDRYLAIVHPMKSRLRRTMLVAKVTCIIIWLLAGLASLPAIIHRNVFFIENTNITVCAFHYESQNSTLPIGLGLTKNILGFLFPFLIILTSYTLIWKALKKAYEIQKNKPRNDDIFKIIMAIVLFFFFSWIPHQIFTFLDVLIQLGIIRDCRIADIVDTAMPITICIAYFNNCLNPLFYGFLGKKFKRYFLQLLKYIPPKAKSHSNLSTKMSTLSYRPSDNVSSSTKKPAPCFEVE
# Method in brief: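 Hits from a 25 uM duplicate screen (threshold e.g. 30% inhibition) were run in concentration-response with 50 uM top concentration. Displacement of specific radioligand from KAN-TS membrane preparations measured after 3 h by filter scintillation, DMSO as baseline.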
# [6] = target: human Dopamine Receptor D4.4 (DRD4.4), DRD4 (gene 1815) (UniProt P21917); assay: NVS_GPCR_hDRD4.4: NovaScreen (NVS) G Protein-Coupled Receptor Assay for human Dopamine Receptor D4.4 (DRD4.4) (AID 2283264)
# human Dopamine Receptor D4.4 (DRD4.4), DRD4 (gene 1815), sequence (P21917 whole entry, looked up): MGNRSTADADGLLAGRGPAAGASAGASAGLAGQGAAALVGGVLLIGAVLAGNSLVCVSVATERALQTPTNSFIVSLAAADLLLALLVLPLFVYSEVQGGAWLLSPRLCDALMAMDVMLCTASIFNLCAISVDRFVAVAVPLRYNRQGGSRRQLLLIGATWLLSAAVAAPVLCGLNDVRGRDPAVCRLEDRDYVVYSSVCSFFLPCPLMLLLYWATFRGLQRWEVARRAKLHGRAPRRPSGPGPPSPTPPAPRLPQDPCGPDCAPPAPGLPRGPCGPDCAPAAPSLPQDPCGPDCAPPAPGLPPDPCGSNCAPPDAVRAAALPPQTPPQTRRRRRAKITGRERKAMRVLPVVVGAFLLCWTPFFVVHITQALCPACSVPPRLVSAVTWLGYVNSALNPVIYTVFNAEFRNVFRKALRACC
# Method in brief: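 Filter-binding assay with a tritiated or iodinated ligand, cell-free receptor prepared from CHO, 1 hour. Loss of bound radioactivity versus DMSO; single 25 uM duplicate screen, then concentration-response for actives.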
# [7] = target: human Endothelin Receptor Type A (ETA), EDNRA (gene 1909) (UniProt P25101); assay: NVS_GPCR_hETA: NovaScreen (NVS) G Protein-Coupled Receptor Assay for human Endothelin Receptor Type A (ETA) (AID 2283265)
# human Endothelin Receptor Type A (ETA), EDNRA (gene 1909), sequence (P25101 whole entry, looked up): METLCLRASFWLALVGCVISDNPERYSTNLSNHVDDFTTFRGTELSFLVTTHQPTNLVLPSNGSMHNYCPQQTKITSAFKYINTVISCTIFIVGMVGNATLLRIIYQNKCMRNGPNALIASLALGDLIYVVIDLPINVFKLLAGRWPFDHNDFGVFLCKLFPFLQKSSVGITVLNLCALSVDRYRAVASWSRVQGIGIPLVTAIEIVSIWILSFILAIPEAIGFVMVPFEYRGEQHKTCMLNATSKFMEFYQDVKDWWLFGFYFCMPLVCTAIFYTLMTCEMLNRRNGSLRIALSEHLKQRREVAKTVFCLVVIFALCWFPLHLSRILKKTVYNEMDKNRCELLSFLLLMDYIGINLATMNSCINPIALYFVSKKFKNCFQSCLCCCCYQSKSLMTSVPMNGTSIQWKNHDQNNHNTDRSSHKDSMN
# Method in brief: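 Binding of radioligand to membrane protein extracted from SH-SY5Y cells was read by filtration and scintillation after 3 h. Compounds were screened at 25 uM in duplicate, with hits followed up in singleton concentration series to 50 uM.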
# [8] = target: human Adrenergic, Alpha 2c Receptor (Adra2C), ADRA2C (gene 152) (UniProt P18825); assay: NVS_GPCR_hAdra2C: NovaScreen (NVS) G Protein-Coupled Receptor Assay for human Adrenergic, Alpha 2c Receptor (Adra2C) (AID 2283259)
# human Adrenergic, Alpha 2c Receptor (Adra2C), ADRA2C (gene 152), sequence (P18825 whole entry, looked up): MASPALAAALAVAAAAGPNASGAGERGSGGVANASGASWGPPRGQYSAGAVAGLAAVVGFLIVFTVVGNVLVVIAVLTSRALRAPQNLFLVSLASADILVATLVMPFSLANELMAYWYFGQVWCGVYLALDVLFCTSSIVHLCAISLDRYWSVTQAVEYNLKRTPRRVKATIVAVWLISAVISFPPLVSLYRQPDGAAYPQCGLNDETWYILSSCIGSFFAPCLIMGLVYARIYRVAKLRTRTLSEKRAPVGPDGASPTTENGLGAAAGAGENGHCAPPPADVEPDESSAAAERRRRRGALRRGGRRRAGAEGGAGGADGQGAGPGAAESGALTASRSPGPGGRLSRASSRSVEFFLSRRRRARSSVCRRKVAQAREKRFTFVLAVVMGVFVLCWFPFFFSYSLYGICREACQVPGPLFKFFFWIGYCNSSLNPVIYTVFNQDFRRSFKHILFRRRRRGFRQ
# Experimental: NVS_GPCR_hAdra2C is a biochemical, single-readout assay that uses extracted gene-proteins from SF9 in a cell-free assay. Measurements were taken 1 hour after chemical dosing in a 96-well plate.NVS_GPCR_hAdra2C is one of one assay component(s) measured or calculated from the NVS_GPCR_hAdra2C assay. It is designed to make measurements of radioligand binding, a form of binding reporter, as detected with scintillation counting signals by Filter-based radiodetection technology.Data from the assay component NVS_GPCR_hAdra2C was analyzed into 1 assay endpoint. This assay endpoint, NVS_GPCR_hAdra2C, was analyzed in the positive analysis fitting direction relative to DMSO as the negative control and baseline of activity. Using a type of binding reporter, loss-of-signal activity can be used to understand changes in the binding as they relate to the gene ADRA2C. Furthermore, this assay endpoint can be referred to as a primary readout, because the performed assay has only produced 1 assay endpoint. To generalize the intended target to other relatable targets, this assay endpoint is annotated to the gpcr intended target family, where the subfamily is rhodopsin-like receptor.
# Binding assays used specific radioligands (tritiated, iodinated) with non-radioactive competitive displacement ligands in agonist or antagonist protocols (as indicated) and various reference compounds and inhibitors to titrate specific binding to receptors and transporters. Most enzyme assays (CYPs, kinases, phosphatases, proteases, HDACs) used recombinant protein and specific substrates (fluorescence mostly, some colorimetric and radioactive) and inhibitors, followed by a biochemical separation of substrate and product. All assays for the biochemical HTS were initially run in duplicate at a single concentration (10 uM for CYP450 assays and 25 uM for all others). […] Each assay was run with positive and negative controls, and concurrent controls on every plate. The follow-up (secondary) screen tested active chemical-pairs in concentration series, as well as a few additional assays not tested in the primary screen, some selected negative inactives, and several cases re-run in the concentration series for confirmatory purposes.
# [9] = target: human Adrenergic, Beta 3 Receptor (Adrb3), ADRB3 (gene 155) (UniProt P13945); assay: NVS_GPCR_hAdrb3: NovaScreen (NVS) G Protein-Coupled Receptor Assay for human Adrenergic, Beta 3 Receptor (Adrb3) (AID 2283262)
# human Adrenergic, Beta 3 Receptor (Adrb3), ADRB3 (gene 155), sequence (P13945 whole entry, looked up): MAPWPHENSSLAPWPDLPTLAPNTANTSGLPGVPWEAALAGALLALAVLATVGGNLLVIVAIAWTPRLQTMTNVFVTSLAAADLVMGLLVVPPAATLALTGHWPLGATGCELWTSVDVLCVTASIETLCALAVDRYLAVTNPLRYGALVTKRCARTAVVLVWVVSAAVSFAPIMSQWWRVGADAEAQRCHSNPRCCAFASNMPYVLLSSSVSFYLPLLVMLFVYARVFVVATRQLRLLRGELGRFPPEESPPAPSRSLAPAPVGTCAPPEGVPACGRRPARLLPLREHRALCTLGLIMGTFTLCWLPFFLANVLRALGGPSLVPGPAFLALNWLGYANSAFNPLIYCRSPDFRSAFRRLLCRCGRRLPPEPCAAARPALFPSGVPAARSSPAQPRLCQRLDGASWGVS
# Method in brief: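 A cell-free filter binding assay read by scintillation counting, with displacement of a specific radioligand measured after 1 hour. The receptor source was SK-N-MC extracts (cells pretreated with isoproterenol and 8-bromo-cAMP). Compounds were first tested at 25 uM in duplicate and then in concentration series.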
# [10] = target: Beta-2 adrenergic receptor (Homo sapiens) (UniProt P07550); assay: NVS_GPCR_hAdrb2: NovaScreen (NVS) G Protein-Coupled Receptor Assay for human Adrenergic, Beta 2 Receptor (Adrb2) (AID 2283261)
# Beta-2 adrenergic receptor (Homo sapiens), sequence (P07550 whole entry, looked up): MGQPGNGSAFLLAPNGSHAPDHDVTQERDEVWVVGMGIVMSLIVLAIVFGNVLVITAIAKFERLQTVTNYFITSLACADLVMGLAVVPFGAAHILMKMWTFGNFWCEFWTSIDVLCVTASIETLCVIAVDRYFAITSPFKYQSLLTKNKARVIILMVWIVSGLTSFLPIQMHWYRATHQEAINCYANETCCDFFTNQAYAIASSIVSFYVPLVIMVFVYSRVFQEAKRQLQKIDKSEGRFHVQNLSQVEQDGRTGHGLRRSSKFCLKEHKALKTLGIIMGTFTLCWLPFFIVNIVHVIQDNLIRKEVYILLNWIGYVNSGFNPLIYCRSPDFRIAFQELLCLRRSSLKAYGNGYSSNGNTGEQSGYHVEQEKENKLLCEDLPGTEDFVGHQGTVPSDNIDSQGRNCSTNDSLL
# Method in brief: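 Compounds screened in duplicate at 25 uM, then actives in concentration series. Human beta-2 receptor from CHO material, cell-free; radioligand displacement after 1 h measured by filtration and scintillation against DMSO baseline.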
smiles,measurement,setting,value
CCCN(CCC)c1c([N+](=O)[O-])cc(C(F)(F)F)cc1[N+](=O)[O-],outcome,[1],inactive
O=S(=O)(O)C(F)(F)C(F)(F)C(F)(F)C(F)(F)C(F)(F)C(F)(F)C(F)(F)C(F)(F)F,AC50,[2],6.51 µM (active) and 25 µM (active) and 24 µM (active)
same,AC50,[3],6.28 µM (active) [middle of 5 runs]
same,AC50,[4],37 µM (active) and 31.2 µM (active) and 29.9 µM (active)
same,AC50,[5],49.6 µM (active)
same,outcome,[5],inactive
same,AC50,[6],25 µM (active) and 16.3 µM (active) and 24 µM (active)
same,outcome,[6],inactive
same,outcome,[7],inactive
Oc1ccc(Cl)cc1Cc1ccccc1,AC50,[2],20.8 µM (active) [middle of 5 runs]
same,AC50,[3],25.2 µM (active) and 15.1 µM (active)
same,AC50,[4],33.3 µM (active) [middle of 5 runs]
same,AC50,[8],25.2 µM (active) [middle of 6 runs]
same,outcome,[5],inactive
same,AC50,[6],25.2 µM (active)
O=C(O)C(F)(F)C(F)(F)C(F)(F)C(F)(F)C(F)(F)C(F)(F)C(F)(F)F,AC50,[3],11 µM (active)
same,outcome,[8],inactive
same,outcome,[5],inactive
CCOc1nc(NC)nc(NC(=O)NS(=O)(=O)c2ccccc2C(=O)OC)n1,outcome,[1],inactive
N#Cc1c(Cl)c(Cl)c(Cl)c(C#N)c1Cl,outcome,[5],inactive
CC1(C)C(C=C(Cl)Cl)C1C(=O)OC(C#N)c1ccc(F)c(Oc2ccccc2)c1 (stereo unspecified),outcome,[2],inactive
CC[C@H](C)[C@H]1O[C@]2(C=C[C@@H]1C)C[C@@H]1C[C@@H](C/C=C(\C)[C@@H](O[C@H]3C[C@H](OC)[C@@H](O[C@H]4C[C@H](OC)[C@@H](O)[C@H](C)O4)[C@H](C)O3)[C@@H](C)/C=C/C=C3\CO[C@@H]4[C@H](O)C(C)=C[C@@H](C(=O)O1)[C@]34O)O2 (tested in a mixture with another compound),AC50,[2],6.77 µM (active)
same,AC50,[4],6.87 µM (active)
same,AC50,[8],6.06 µM (active)
same,AC50,[5],8.16 µM (active)
CCCN(CCOc1c(Cl)cc(Cl)cc1Cl)C(=O)n1ccnc1,AC50,[2],13.3 µM (active)
same,AC50,[8],4.96 µM (active)
CNC(=O)Oc1cccc(N=CN(C)C)c1,outcome,[6],inactive
COP(=S)(OC)Oc1ccc([N+](=O)[O-])cc1,AC50,[9],12.5 µM (active)
CCOCN(C(=O)CCl)c1c(C)cccc1CC,outcome,[5],inactive
ClC1C(Cl)C(Cl)C(Cl)C(Cl)C1Cl (stereo unspecified),AC50,[3],15.6 µM (active)
Oc1cc(Cl)ccc1Oc1ccc(Cl)cc1Cl,outcome,[2],inactive
same,AC50,[4],37.5 µM (active)
same,AC50,[8],6.8 µM (active)
same,outcome,[7],inactive
CCC(C)(C)C(=O)OC1=C(c2ccc(Cl)cc2Cl)C(=O)OC12CCCCC2,outcome,[8],inactive
COc1nn(CSP(=S)(OC)OC)c(=O)s1,AC50,[10],6.74 µM (active)
O=C(Nc1ccccc1)Nc1cnns1,outcome,[2],inactive
same,outcome,[3],inactive
same,AC50,[8],4.96 µM (active)
OCCOc1ccccc1,outcome,[1],inactive
